# From PubChem BioAssay
# Pf growth 48h – Primary qHTS for delayed death inhibitors of the malarial parasite plastid, 48 hour incubation; P. falciparum luciferase growth in erythrocytes, 48 h; Potency, µM (series often up to 28.7 µM), for the others: at the highest dose activity change, negative = inhibition, usual class: inhibitors; 310,000 compounds, 5.9% hits
#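 Luminescence readout; reporter = integrated firefly luciferase in P. falciparum. RBC culture at 2% hematocrit, 0.1% parasitemia final, 37 C/5% CO2; decreased signal taken as growth inhibition.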
# AMA1 RON2 block – qHTS for Inhibitors of AMA1-RON; Towards Development of Antimalarial Drug Lead: Primary Screen; Plasmodium falciparum AMA1 (3D7) - RON2 peptide interaction; AlphaScreen AMA1-biotinylated RON2 peptide binding; Potency, µM (series often up to 58.2 µM), for inactives: at the top dose activity change, negative = inhibition, hits mostly inhibitors; 360,000 compounds, 0.2% hits; AID 720542, 2013;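 note: 0% = vehicle wells and -100% = peptide control; nearly all actives have a fitted effect of over 45% in size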
#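 AMA1 (3D7) with his tag at 25 nM final met compounds first, then biotinylated RON2 peptide at 25 nM; detection used donor plus acceptor beads, 10 µg/mL apiece, read by AlphaScreen after 30 min at room temperature.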
# Pf growth 96h – Primary qHTS for delayed death inhibitors of the malarial parasite plastid, 96 hour incubation | P. falciparum luciferase reporter growth, 96 h | Potency, µM (series often up to 28.7 µM), without a hit: at the top dose activity change, negative = inhibition, most hits filed as inhibitors | 320,000 compounds, 6.9% hits | AID 504834, 2011
#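 Plates of compound plus infected erythrocytes (2% hematocrit, 0.05% parasitemia final) incubate 96 hours, 37 C, 5% CO2. Detection reagent added; reduced luminescence from the parasites' luciferase reporter flags inhibition.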
# Vaccinia mCherry – qHTS for Stage-Specific Inhibitors of Vaccinia Orthopoxvirus: mCherry Reporter Primary qHTS. 310,000 compounds, 0.63% hits. Potency, µM (doses to about 36.5 µM), for inactives: at the top dose activity change, negative = inhibition, hits mostly inhibitors. Vaccinia virus mCherry reporter infection, fluorescence; calls by dose curve; tested in A549 cells; note: nearly all actives have a fitted effect of over 35% in size
# Vaccinia Venus – qHTS for Stage-Specific Inhibitors of Vaccinia Orthopoxvirus: Venus Reporter Primary qHTS; Potency, µM (titrated, usually from 36.5 µM), inactives show top-dose activity change, negative = inhibition, usual class: inhibitors; Vaccinia virus Venus reporter expression, fluorescence; AID 720580, 2013; 330,000 compounds, 0.46% hits; calls by dose curve; tested in A549 cells; note: nearly all actives have a fitted effect of over 30% in size
# * = called active by the depositor; i = inactive; ? = inconclusive; nt = not tested or not shown; [ ] = another dose, or the depositor's remark. This is a sample that favours compounds with a hit; in the whole collection about 8.7% have one here. Unless noted, calls come from the whole dose curve; as a rule, active = well fitted curve in the direction sought with a large enough effect; inconclusive = small, poorly fitted or top-dose-only effect, or another doubt; inactive = no such curve, though single readings can be large; an effect the other way counts as inactive or inconclusive. Unless noted, % is set by controls: 0 for no effect and ±100 for the full control effect; potency is the fitted concentration of half-maximal effect.
SMILES,Pf growth 48h,AMA1 RON2 block,Pf growth 96h,Vaccinia mCherry,Vaccinia Venus
COc1cc(NC(=O)c2nn(C)c3c2COc2ccccc2-3)cc(OC)c1OC,nt,nt,nt,-20%,-22%
COc1cccc(NC(=O)CN(C)C(C)C(=O)Nc2ccc(S(=O)(=O)N3CCOCC3)cc2)c1 (stereo not given),5.2µM*,49%,4.7µM*,nt,nt
Cc1nn(Cc2ccccc2Cl)c(C)c1C(=O)N(C)CC(=O)Nc1cccc(F)c1,13µM*,30%,?,nt,nt
CC(=O)Nc1cccc(C(=O)NCc2ccc3c(c2)CCN3C(=O)c2ccc(F)cc2)c1,nt,nt,nt,-19%,-6%
O=C(NC(=O)c1csnn1)Nc1ccccc1Cl,48%,-4%,35%,nt,nt
CCOC(=O)c1c(-c2ccc(OC)cc2)csc1NC(=O)C1CCCO1 (stereo not given),?,-8%,44%,nt,nt
NS(=O)(=O)c1ccc(O)c(NC(=O)c2ccc([N+](=O)[O-])o2)c1,7.4µM*,12%,10µM*,?,-16%
Cc1ccc(OCCn2cnc(Cl)c2Cl)cc1,-20%,-1%,?,-6%,2%
O=C(COC(=O)CCNS(=O)(=O)c1ccc(Cl)cc1)NCc1ccco1,12%,-5%,2.1µM*,i,-2%
Nc1nonc1C(=O)NCCNCc1ccccc1,nt,8%,12µM*,nt,-5%
COCc1cc(C)nc2c1C(=O)NC(c1ccc(Br)cc1)N2Cc1ccccc1 (stereo not given),nt,nt,nt,-9%,-6%
COC(=O)C(Nc1ccccc1Cl)(c1cc(C)c(O)c(C)c1)C(F)(F)F (stereo not given),9.3µM*,7%,nt,nt,?
CCOC(=O)c1ccc(S(=O)(=O)N2CCC(C(=O)NCc3ccccc3OC)CC2)cc1,?,4%,8.3µM*,nt,nt
CCN(CC)c1ccc(S(=O)(=O)N2CCOCC2)cc1NC(=O)CN1CCc2ccccc2C1,10µM*,1%,?,-2%,-8%
Cc1cc(N2CCN(C(=O)c3ccco3)CC2)n2nc(C)c(-c3ccc(Cl)cc3)c2n1,14%,nt,4.1µM*,nt,nt
COc1ccccc1C(=O)N1CCN(c2nc3cc(C)cc(C)c3cc2C#N)CC1,nt,-1%,nt,-23%,-24%
Cc1ccn2c(Nc3ccc4c(c3)OCO4)c(-c3ccco3)nc2c1,nt,nt,nt,-13%,-3%
C=CCn1cnc2c(c1=O)c1nc3ccccc3nc1n2-c1ccccc1,nt,nt,5.9µM*,nt,nt
Cc1ccc(C(=O)Nc2ccc3oc(-c4ccccc4C)nc3c2)cc1,nt,nt,nt,-2%,-2%
CN1CCc2c(sc(N)c2C(=O)c2ccc(Cl)cc2)C1,?,1%,4.7µM*,-13%,-11%
CCOC(=O)/C(N=O)=C(\O)C1CCN(C(=O)OCC)CC1,nt,3%,13µM*,-13%,-17%
Cc1ccc(CN(Cc2cccn2-c2nnc(N3CCCC3=O)s2)C(=O)Nc2ccc(F)cc2)cc1,nt,nt,nt,-14%,-17%
CCOc1cccc2cc(-c3csc(NC(=O)CCC(=O)NCCCN4CCC(C)CC4)n3)c(=O)oc12,195%,nt,37%,nt,nt
O=C(Cn1cc(S(=O)(=O)Cc2cccc(Cl)c2)c2ccccc21)NCc1ccccc1Cl,nt,nt,nt,-19%,-13%
CCOCCCNC(=S)N1CCN(c2nc(-c3ccc(F)cc3)cs2)CC1,9.3µM*,-9%,?,nt,nt
COc1ccccc1CCNC(=O)C(=O)NCCC1CCCCN1S(=O)(=O)c1ccccc1 (stereo not given),50%,-1%,82%,?,-6%
Cc1ccc(C(c2nnnn2CS(=O)(=O)c2ccc(C)cc2)N2CCCC2)cc1 (stereo not given),-2%,1%,?,nt,nt
CC(C)(C)C(=O)NC1CC2CCCC(C1)N2C(=O)Nc1ccccc1 (stereo not given),?,-14%,?,-11%,-4%
CCn1c(-c2ccccc2F)nc2cc(C(=O)NCc3ccc(C)o3)cc(NC(C)=O)c21,nt,nt,nt,i,-15%
